Legend:
Test in all cases: universal protein binding microarray (PBM); transcription factors of Arabidopsis thaliana; high values mean tight binding
[1] = target: GST-NTL6(1-168) (Arabidopsis thaliana, UniProt Q9SCK6 1-168); details: protein: recombinant; tags: GST; chain copies: 2; dsDNA, one strand shown
Procedure, shortened: (§1)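 Each value is a normalised enrichment score (E-score) describing binding. The GST-tagged proteins, NAC-domain, full-length or DNA-binding-domain, were induced in cells (zinc-finger proteins with zinc acetate added) and purified on glutathione–Sepharose 4B. They were applied at 200 to 500 nM final, in duplicate, to double-stranded custom all-10-mer Agilent 4 × 180K arrays, and gapped and ungapped 8-mers were scored.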

[2] = target: T1, GST-ANAC019 NAC domain (Arabidopsis thaliana, UniProt Q9C932 14-162); details: protein: recombinant; tags: GST; chain copies: 2; dsDNA, one strand shown
T1 sequence: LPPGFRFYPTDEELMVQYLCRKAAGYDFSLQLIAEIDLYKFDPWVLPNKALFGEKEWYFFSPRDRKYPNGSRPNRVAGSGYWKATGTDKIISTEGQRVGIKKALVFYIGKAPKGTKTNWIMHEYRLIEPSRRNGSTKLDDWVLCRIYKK
Procedure, shortened: as §1

[3] = target: T2, GST-ANAC055(1-171) (Arabidopsis thaliana, UniProt Q9LDY8 1-171); details: protein: recombinant; tags: GST; chain copies: 2; dsDNA, one strand shown
T2 sequence: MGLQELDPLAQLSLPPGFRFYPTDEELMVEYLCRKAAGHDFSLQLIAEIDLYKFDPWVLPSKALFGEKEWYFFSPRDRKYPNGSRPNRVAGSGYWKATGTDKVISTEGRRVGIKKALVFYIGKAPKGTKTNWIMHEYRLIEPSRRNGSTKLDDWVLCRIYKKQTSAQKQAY
Procedure, shortened: as §1

[4] = target: T3, GST-ATAF1 NAC domain (Arabidopsis thaliana, UniProt Q39013 7-158); details: protein: recombinant; tags: GST; chain copies: 2; dsDNA, one strand shown
T3 sequence: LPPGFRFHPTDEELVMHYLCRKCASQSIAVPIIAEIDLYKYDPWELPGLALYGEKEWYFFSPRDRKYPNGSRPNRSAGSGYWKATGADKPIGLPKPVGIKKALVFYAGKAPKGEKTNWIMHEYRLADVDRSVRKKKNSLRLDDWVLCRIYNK
Procedure, shortened: as §1

[5] = target: T4, GST-ANAC092(1-285) full length (Arabidopsis thaliana, UniProt Q9FKA0 1-285); details: protein: recombinant; tags: GST; chain copies: 2; dsDNA, one strand shown
T4 sequence: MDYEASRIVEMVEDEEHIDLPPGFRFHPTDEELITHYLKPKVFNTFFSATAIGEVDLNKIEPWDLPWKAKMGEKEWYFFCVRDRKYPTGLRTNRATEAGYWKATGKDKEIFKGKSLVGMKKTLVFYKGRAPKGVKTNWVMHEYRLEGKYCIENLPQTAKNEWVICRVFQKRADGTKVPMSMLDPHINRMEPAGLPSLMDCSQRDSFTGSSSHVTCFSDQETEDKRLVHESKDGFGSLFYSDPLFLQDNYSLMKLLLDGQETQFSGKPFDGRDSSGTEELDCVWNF
Procedure, shortened: as §1

[6] = target: T5, GST-NST2(1-184) (Arabidopsis thaliana, UniProt Q9M274 1-184); details: protein: recombinant; tags: GST; chain copies: 2; dsDNA, one strand shown
T5 sequence: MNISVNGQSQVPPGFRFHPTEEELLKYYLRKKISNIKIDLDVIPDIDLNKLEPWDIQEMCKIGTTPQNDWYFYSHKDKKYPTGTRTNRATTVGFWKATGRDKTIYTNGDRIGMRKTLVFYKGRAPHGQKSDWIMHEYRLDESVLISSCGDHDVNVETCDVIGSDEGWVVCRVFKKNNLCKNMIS
Procedure, shortened: as §1

[7] = target: T6, GST-VND3 NAC domain (Arabidopsis thaliana, UniProt Q9FH59 12-162); details: protein: recombinant; tags: GST; chain copies: 2; dsDNA, one strand shown
T6 sequence: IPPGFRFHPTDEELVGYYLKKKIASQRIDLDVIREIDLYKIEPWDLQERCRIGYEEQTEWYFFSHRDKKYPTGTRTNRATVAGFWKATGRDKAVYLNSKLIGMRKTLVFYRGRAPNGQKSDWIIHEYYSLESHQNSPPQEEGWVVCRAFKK
Procedure, shortened: as §1

[8] = target: T7, GST-VND7 NAC domain (Arabidopsis thaliana, UniProt Q9C8W9 9-158); details: protein: recombinant; tags: GST; chain copies: 2; dsDNA, one strand shown
T7 sequence: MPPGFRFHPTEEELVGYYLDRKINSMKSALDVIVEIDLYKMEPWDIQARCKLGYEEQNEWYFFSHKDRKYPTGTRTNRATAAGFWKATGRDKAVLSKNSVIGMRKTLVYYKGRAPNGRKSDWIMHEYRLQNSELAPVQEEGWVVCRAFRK
Procedure, shortened: as §1

[9] = target: GST-WRKY1(266-371) (Arabidopsis thaliana, UniProt Q9SI37 266-371); details: protein: recombinant; tags: GST; dsDNA, one strand shown
Procedure, shortened: as §1

[10] = target: T8, GST-ANAC092(1-176) (Arabidopsis thaliana, UniProt Q9FKA0 1-176); details: protein: recombinant; tags: GST; chain copies: 2; dsDNA, one strand shown
T8 sequence: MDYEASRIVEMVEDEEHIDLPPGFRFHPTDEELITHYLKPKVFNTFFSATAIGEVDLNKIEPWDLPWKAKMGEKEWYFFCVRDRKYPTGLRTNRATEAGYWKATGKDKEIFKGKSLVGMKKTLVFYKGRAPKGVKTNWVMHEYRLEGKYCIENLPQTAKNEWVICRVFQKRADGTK
Procedure, shortened: as §1

[11] = target: T9, GST-SND1(1-203) (Arabidopsis thaliana, UniProt Q9LPI7 1-203); details: protein: recombinant; tags: GST; chain copies: 2; dsDNA, one strand shown
T9 sequence: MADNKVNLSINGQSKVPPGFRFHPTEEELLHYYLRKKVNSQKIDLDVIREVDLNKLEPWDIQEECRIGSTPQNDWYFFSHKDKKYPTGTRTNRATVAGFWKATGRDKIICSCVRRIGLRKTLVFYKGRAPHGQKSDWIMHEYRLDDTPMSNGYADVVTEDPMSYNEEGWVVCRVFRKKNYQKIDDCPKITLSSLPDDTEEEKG
Procedure, shortened: as §1

[12] = target: T10, GST-NAP(1-166) (Arabidopsis thaliana, UniProt O49255 1-166); details: protein: recombinant; tags: GST; chain copies: 2; dsDNA, one strand shown
T10 sequence: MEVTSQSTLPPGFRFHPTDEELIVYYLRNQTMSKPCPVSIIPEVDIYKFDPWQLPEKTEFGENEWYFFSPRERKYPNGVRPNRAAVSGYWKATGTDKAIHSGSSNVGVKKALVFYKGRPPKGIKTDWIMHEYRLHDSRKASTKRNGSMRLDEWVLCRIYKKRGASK
Procedure, shortened: as §1

[13] = target: T11, GST-NTL8 NAC domain (Arabidopsis thaliana, UniProt Q9XIN7 14-156); details: protein: recombinant; tags: GST; chain copies: 2; dsDNA, one strand shown
T11 sequence: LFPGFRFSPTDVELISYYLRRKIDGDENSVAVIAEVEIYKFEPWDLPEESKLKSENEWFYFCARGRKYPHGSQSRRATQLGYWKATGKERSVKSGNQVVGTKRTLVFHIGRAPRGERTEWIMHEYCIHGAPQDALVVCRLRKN
Procedure, shortened: as §1

GST-WRKY1(266-371), sequence (Q9SI37 266-371): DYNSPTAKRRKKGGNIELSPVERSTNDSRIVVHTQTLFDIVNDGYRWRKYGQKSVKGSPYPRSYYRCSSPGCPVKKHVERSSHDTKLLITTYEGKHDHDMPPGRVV
GST-NTL6(1-168), sequence (Q9SCK6 1-168): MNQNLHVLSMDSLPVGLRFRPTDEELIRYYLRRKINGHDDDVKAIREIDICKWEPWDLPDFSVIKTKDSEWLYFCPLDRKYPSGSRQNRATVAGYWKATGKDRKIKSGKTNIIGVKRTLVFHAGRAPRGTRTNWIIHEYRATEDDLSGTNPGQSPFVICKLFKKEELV

## AAGACCAA
[1]
  binding signal: 0.18 E-score
[2]
  binding signal: 0.0878 E-score
[3]
  binding signal: 0.172 E-score
[4]
  binding signal: 0.105 E-score
[5]
  binding signal: 0.124 E-score
[6]
  binding signal: 0.18 E-score
[7]
  binding signal: 0.151 E-score
[8]
  binding signal: 0.124 E-score
[9]
  binding signal: 0.42 E-score

## CTACGCCA
[10]
  binding signal: 0.283 E-score
[4]
  binding signal: 0.057 E-score
[5]
  binding signal: 0.34 E-score
[6]
  binding signal: 0.147 E-score
[11]
  binding signal: 0.454 E-score

## AAAGGTAA
[1]
  binding signal: 0.262 E-score
[3]
  binding signal: 0.192 E-score
[5]
  binding signal: 0.0772 E-score
[12]
  binding signal: 0.0527 E-score
[6]
  binding signal: 0.199 E-score
[13]
  binding signal: 0.402 E-score
[11]
  binding signal: 0.124 E-score

## GGGGGTAA
[1]
  binding signal: 0.147 E-score
[5]
  binding signal: 0.166 E-score
[13]
  binding signal: 0.403 E-score
[11]
  binding signal: 0.229 E-score

## ACCTTACC
[1]
  binding signal: 0.306 E-score
[4]
  binding signal: 0.0631 E-score
[5]
  binding signal: 0.111 E-score
[13]
  binding signal: 0.417 E-score
[11]
  binding signal: 0.152 E-score

## ACGCGATC
[10]
  binding signal: 0.314 E-score
[5]
  binding signal: 0.402 E-score
[12]
  binding signal: 0.116 E-score
[6]
  binding signal: 0.198 E-score
[11]
  binding signal: 0.364 E-score

## AGGAAATC
[10]
  binding signal: 0.0998 E-score
[1]
  binding signal: 0.102 E-score
[6]
  binding signal: 0.0993 E-score
[13]
  binding signal: 0.437 E-score
[11]
  binding signal: 0.0802 E-score

## CTAAGGAA
[10]
  binding signal: 0.125 E-score
[1]
  binding signal: 0.47 E-score
[5]
  binding signal: 0.128 E-score
[6]
  binding signal: 0.144 E-score
[13]
  binding signal: 0.246 E-score
[11]
  binding signal: 0.306 E-score

## GTATTGAC
[10]
  binding signal: 0.0776 E-score
[3]
  binding signal: 0.0594 E-score
[5]
  binding signal: 0.147 E-score
[12]
  binding signal: 0.121 E-score
[7]
  binding signal: 0.0734 E-score
[8]
  binding signal: 0.0877 E-score
[9]
  binding signal: 0.455 E-score

## GCTAAGGA
[1]
  binding signal: 0.41 E-score
[5]
  binding signal: 0.142 E-score
[11]
  binding signal: 0.064 E-score

## ACTAGTCA
[10]
  binding signal: 0.0862 E-score
[2]
  binding signal: 0.0985 E-score
[3]
  binding signal: 0.134 E-score
[4]
  binding signal: 0.0655 E-score
[5]
  binding signal: 0.0648 E-score
[12]
  binding signal: 0.0759 E-score
[13]
  binding signal: 0.128 E-score
[7]
  binding signal: 0.108 E-score
[8]
  binding signal: 0.0656 E-score
[9]
  binding signal: 0.435 E-score

## GGAGGGAA
[1]
  binding signal: 0.0867 E-score
[2]
  binding signal: 0.104 E-score
[12]
  binding signal: 0.074 E-score
[13]
  binding signal: 0.421 E-score
[11]
  binding signal: 0.0554 E-score

## ATTTCCTC
[1]
  binding signal: 0.148 E-score
[6]
  binding signal: 0.115 E-score
[13]
  binding signal: 0.437 E-score
[11]
  binding signal: 0.091 E-score

## CTGGCGTA
[10]
  binding signal: 0.371 E-score
[2]
  binding signal: 0.106 E-score
[3]
  binding signal: 0.0635 E-score
[5]
  binding signal: 0.396 E-score
[6]
  binding signal: 0.203 E-score
[11]
  binding signal: 0.409 E-score

## ACGCCACC
[10]
  binding signal: 0.456 E-score
[2]
  binding signal: 0.145 E-score
[3]
  binding signal: 0.0815 E-score
[4]
  binding signal: 0.262 E-score
[5]
  binding signal: 0.472 E-score
[12]
  binding signal: 0.0741 E-score
[6]
  binding signal: 0.276 E-score
[11]
  binding signal: 0.408 E-score
